Hits are enriched below; roughly 21% of the tested compounds scored in any of these assays.
CHX counter: affects cycloheximide protein synthesis inhibition readout, counter-screen; cell reporter, cycloheximide protein synthesis inhibition counterscreen; max response, %; actives 12% (n = 300,000); AID 2314; in the data active = max response mostly above about 13%, no sharp cut-off; inactive = mostly below about 14%; also: read at 38.3 µM for the half of the compounds with a filed dose; 0% is about no effect
Shiga toxin inh: inhibitors of Shiga toxin in Vero cells; Vero cells, Shiga toxin protein synthesis inhibition reporter; inhibition, % at 38.7 µM; actives 9.2% (n = 290,000); AID 2315; in the data active = inhibition mostly above about 28%, no sharp cut-off; inactive = mostly below about 43%; also: 0% is about no effect
Pf growth 48h: inhibits P. falciparum growth in the first generation, 48 h. P. falciparum luciferase growth in erythrocytes, 48 h. Potency, µM (top dose mostly 28.7 µM), for inactives: at the top dose activity change, negative = inhibition, actives largely listed as inhibitors. actives 5.9% (n = 310,000); active = well fitted inhibition curve with a large enough effect; inconclusive = small, poorly fitted or top-dose-only effect, or another doubt; inactive = no such curve, though single readings can be large or run the other way; also: potency is read from the fitted curve at half-maximal effect; % is scaled to controls: 0 for no effect and ±100 for the full control effect
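Compounds are pin-transferred into medium, infected erythrocytes (2% hematocrit, 0.1% parasitemia final) are added, and plates sit one parasite generation at 37 C in 5% CO2. Detection reagent is then added and luminescence measured.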
SARS PLpro yeast: SARS-CoV PLP inhibition in yeast | AID 485353 | Potency, µM (top dose mostly 32.9 µM), for inactives: top-dose activity, positive = growth rescue, actives largely listed as activators | actives 0.19% (n = 330,000) | S. cerevisiae expressing SARS-CoV PLpro, growth rescue; also: potency is read from the fitted curve at half-maximal effect; 0% is about no effect; nearly all actives have a fitted effect of over 55% in size
Pf growth 96h: P. falciparum growth inhibition at 96 hours | Potency, µM (titrated, usually from 28.7 µM), inactives show at the highest dose activity change, negative = inhibition, actives largely listed as inhibitors | AID 504834 | P. falciparum luciferase reporter growth, 96 h | actives 6.9% (n = 320,000); active = well fitted inhibition curve with a large enough effect; inconclusive = small, poorly fitted or top-dose-only effect, or another doubt; inactive = no such curve, though single readings can be large or run the other way; also: potency is read from the fitted curve at half-maximal effect; % is scaled to controls: 0 for no effect and ±100 for the full control effect
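Delayed-death screen, second-generation endpoint: infected erythrocytes, 2% hematocrit, 0.05% parasitemia final; 96 hours at 37 C, 5% CO2; luciferase detection reagent; luminescence decrease equals reduced growth.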
NS1 inh: influenza NS1 inhibition | Potency, µM (titrated, usually from 46.1 µM), for inactives: at the top dose activity, positive = more growth | actives 0.4% (n = 270,000); also: potency is read from the fitted curve at half-maximal effect; actives are rising curves; nearly all actives have a fitted effect of over 50% in size
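In this qHTS, NS1 from influenza A is expressed in budding yeast, where it slows growth. Cells are switched from glucose to 2% galactose medium (pH 6.0, -URA), treated with compound, and growth recovery is read at OD600.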
* = called active by the depositor; ? = inconclusive; . = no result shown; ! = not confirmed by another sample; [ ] = dose if it differs, or a comment. Unless noted, calls follow the shape of the full dose curve.

SMILES	CHX counter	Shiga toxin inh	Pf growth 48h	SARS PLpro yeast	Pf growth 96h	NS1 inh
CC(C)(Oc1ccc(Cl)cc1)C(=O)NC1CCCCC1	.	.	12µM*	1%	-2%	.
COc1ccc(Nc2nc(N3CCCC3)nc3ccccc23)c(OC)c1	-4	17	6.6µM*	-4%	.	-37%
CC(Sc1ccc(Cl)cc1)C(=O)N(C)CC(=O)Nc1ccc(N2CCOCC2)cc1 (stereo not drawn)	.	.	-2%	-4%	0%	.
O=C(O)CSCCC(=O)Nc1ccc(F)cc1	-4	-13	4%	-8%	?	4%
CC(C)CN(C(=O)COC(=O)CCc1nc2ccccc2s1)c1c(N)n(Cc2ccccc2)c(=O)[nH]c1=O	.	.	-12%	-6%	9%	.
COc1cccc(C2=NOC(C(=O)Nc3cc(C)on3)C2)c1OC (stereo not drawn)	14*	53	-7%	0%	5%	0%
Cc1nn2cc(-c3cccc(Cl)c3)cnc2c1Cl	33*	124*	188%	2%	471%	.
CCC1Oc2ccccc2N(CC(=O)NC2CCCC2)C1=O (stereo not drawn)	-1	15	8%	1%	-4%	18%
CCOC(=O)c1c(CSc2ccccc2)oc2cc(Br)c(O)c(CN(C)C)c12	-3	-13	2.6µM*	0%	?	5%
CCCn1c(SCC(=O)N2CCCC(C)C2)nnc1-c1ccccn1 (stereo not drawn)	-2	-15	-19%	0%	0%	-1%
COc1ccc(N2CCN(c3nc(Nc4ccc(F)cc4)nc(OC)n3)CC2)cc1	-3	22	53%	1%	24%	10%
CCOC(=O)c1ccc(S(=O)(=O)Nc2nc3cc(S(=O)(=O)NC4=NCCCCC4)ccc3s2)cc1	-2	-5	-1%	3%	13µM*	.
c1cncc(-c2nc3cc4ccccc4cc3[nH]2)c1	45*	62*	205%	-17%	204%	-75%
O=C(Nc1cccc(S(=O)(=O)Nc2ccccc2F)c1)c1ccc2ccccc2n1	8	27	-21%	0%	-5%	.
Clc1cc(Br)ccc1OCCCn1ccnc1	-2	29	?	-46%	?	1%
C=CCNc1ncnc2c1cnn2-c1ccc(OC)cc1	30*	61*	292%	7%	3%	-13%
O=C(Oc1ccccc1/C=C\C(=O)c1cc2ccccc2o1)c1ccccc1	35*	90*	20%	7%	-3%	-7%
O=C(O)CNC(=O)C12CC3CC(CC(Cl)(C3)C1)C2	-4	-9	31%	-2%	54%	8%
CCCN(CCC)c1ncnc2c1cnn2-c1ccc(OC)cc1	30*	66*	131%	1%	17%	-82%
Nc1c(C(=O)Nc2ccccc2)nnn1-c1ccc2c(c1)OCCO2	34*	74*	76%	-29%	-2%	-51%
NS(=O)(=O)c1ccc(-c2ccc(/C=N/NC(=O)c3ccc([N+](=O)[O-])cc3)o2)cc1	-3	-7	53%	1%	54%	-1%
COc1ccc(/C=C/c2ccncc2)cc1OC	28*	57*	52%	-18%	?	-3%
O=C(CSc1nnc(-c2ccncc2)n1-c1ccccc1)Nc1ccc(C(=O)O)cc1	12	3	13%	-2%	-26%	.
Cc1onc(-c2ccccc2Cl)c1C(=O)OCC(=O)c1c(N)n(C)c(=O)n(C)c1=O	2	18	?	-1%	-15%	-3%
O=C(Cc1ccc(NC2=NC3CS(=O)(=O)CC3S2)cc1)N1CCN(c2ccc(F)cc2)CC1 (stereo not drawn)	-4	-4	5%	4%	12µM*	6%
SMILES	CHX counter	Shiga toxin inh	Pf growth 48h	SARS PLpro yeast	Pf growth 96h	NS1 inh
C/C=C/c1ccc(OCCN2C(=O)NC(C)(C)C2=O)c(OC)c1	4	12	?	.	.	5%
COc1ccc(/C=C/C(=O)Nc2ccc3nc4n(c(=O)c3c2)CCCC4)cc1	-4	-14	?	0%	-14%	.
CC(=O)NCCC(=O)Nc1cc(S(=O)(=O)N2CCOCC2)ccc1Oc1ccccc1	-2	-7	-11%	0%	12µM*	7%
O=C(C1=C[C@H](c2csc3ccccc23)C[C@H](OCCCCO)O1)N1CCN(Cc2ccc3c(c2)OCO3)CC1	11	-11	2.3µM*	-1%	1.5µM*	-14%
C/C(CCc1ccccc1)=N/NC(=O)C(=O)NCc1ccccc1	0	-9	21%	0%	61%	7%
c1ccc(Cn2nnc(-c3ccccc3)n2)cc1	35*	94*	88%	8%	52%	-1%
O=C(Nc1cc([N+](=O)[O-])ccc1F)c1ccc2c(c1)OCCO2	28*	56*	30%	0%	?	.
CN(c1cccc(NC(=O)Nc2cccc(Cl)c2)c1)S(C)(=O)=O	37*	94*	57%	1%	2%	-3%
C=C(C)CC(C)(C)C	-4	20	.	.	.	.
COC(=O)c1ccc(NC(=O)CSc2ccccc2)cc1	31*	64*	60%	-1%	70%	-4%
COc1ccccc1NS(=O)(=O)c1cccc(NC(=O)c2ccc3ccccc3n2)c1	17*	76	-4%	17%	?	28%
COc1nc(-c2ccc(C)cc2)ccc1-c1noc(-c2cccnc2)n1	-2	8	23%	8%	12µM*	-4%
O=C(CN(CCc1ccccc1)S(=O)(=O)c1ccc(Br)cc1)N/N=C/c1ccccc1C(=O)O	0	-3	-11%	-3%	7%	.
Cc1ccc(NC(=O)c2ccco2)c(NC(=O)c2ccc(Cl)cc2)c1	3	-8	-38%	-11%	38%	-1%
O=C(Nc1c(C(=O)N2CCOCC2)cnn1-c1ccccc1)c1ccco1	-3	-20	-7%	0%	181%	1%
CC1=CC2=NC(=O)CC(C)(C(=O)N(CC(=O)NC(C)C)C3CCCC3)N2C=C1 (stereo not drawn)	-3	-4	2%	.	11%	-4%
Cc1ccc(/C=C2/CNC/C(=C\c3ccc(C)cc3)C2=O)cc1	67*	86*	.	.	.	.
Cn1c(NCc2ccccc2)nc2c1c(=O)n(Cc1ccccc1)c(=O)n2C	-4	13	7.4µM*	-5%	3.7µM*	-5%
CCOC(=O)C(CC)n1cnc2c(nnn2-c2ccc(F)cc2)c1=O (stereo not drawn)	-3	13	5%	2%	26%	-10%
Oc1c(C(c2ccco2)N2CCN(C(c3ccccc3)c3ccccc3)CC2)sc2ncnn12 (stereo not drawn)	-4	-9	.	-4%	4.1µM*	-37%
Cc1c(Cc2ccccc2)c(=O)oc2cc(O)ccc12	0	-9	-18%	-1%	-10%	-38%
CC(=O)N(c1ccccc1)c1nc(C)cc(C)c1C#N	-4	8	-2%	12%	3%	-6%
O=C(O)[C@H](Cc1c[nH]c2ccccc12)Nc1ncccc1[N+](=O)[O-]	-1	-8	-12%	0%	4%	-1%
O=C(CCNC(=O)N1CC(=O)Nc2ccccc21)Nc1cccc(Cl)c1	8	-14	0%	-7%	?	-1%
CCOC(=O)N1CCC(NC(=O)CCc2c(C)nc3c(c(C)nn3C(C)(C)C)c2C)CC1	1	17	12µM*	13%	57%	-15%

Compound activity as filed in PubChem BioAssay.
